Test results: the supplement of paper PMC7695840
Counter-ions that a name gives are not always drawn.

Key:
[1] = test system: Staphylococcus aureus MW2 delta-mecA (mecA-); experiment: normalized GFP fluorescence (growth of mecA- strain) (fraction of control range); higher = more growth of mecA- strain; settings: compound concentration: 150 uM; cefoxitin: subinhibitory; fluorescent label: GFP
Summary of the method: (§1)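 In 1536-well plates holding 150 μM compound (1.5% DMSO), a 1:1 mix of pre-induced S. aureus MW2 cells was added at 5 µL/well, in one replicate. One strain carried the gene and DsRed, the other lacked the gene and carried GFP, and the LB held a subinhibitory antibiotic dose chosen daily. Plates stood unshaken for 20 h at 37 °C, 90% humidity, before DsRed (540/590) and GFP (485/520) readings, which were scaled per plate to single-strain control medians, with plates high in untreated ratio and rows above DsRed/GFP 10 dropped.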

[2] = test system: Staphylococcus aureus MW2 (mecA+); experiment: normalized DsRed fluorescence (growth of mecA+ strain) (fraction of control range); higher = more growth of mecA+ strain; settings: compound concentration: 150 uM; cefoxitin: subinhibitory; fluorescent label: DsRed
Summary of the method: as §1

SMILES	normalized GFP fluorescence [1]	normalized DsRed fluorescence [2]
C=C1CC[C@H](O)C/C1=C/C=C1\CCC[C@]2(C)[C@@H]([C@H](C)CCCC(C)(C)O)CC[C@@H]12 [Calcifediol]	-0.0113	0.65
C[C@@H]1CCN(C(=O)CC#N)C[C@@H]1N(C)c1ncnc2[nH]ccc12	0.325	0.9
CC1=Nc2ccc(Cl)cc2S(=O)(=O)N1	0.259	0.639
CN1CCN2c3ncccc3Cc3ccccc3C2C1 (configuration not stated) [Mirtazapine (Remeron, Avanza)]	0.214	1.07
OC[C@H]1O[C@@H](n2cnc3c2N=CNC[C@H]3O)C[C@@H]1O [Pentostatin]	0.461	0.689
O=C1CCC(N2C(=O)c3ccccc3C2=O)C(=O)N1 (configuration not stated)	0.261	0.635
CN1CCC(=C2c3ccccc3CCc3sccc32)CC1 [Pizotifen malate]	0.00361	1.4
CNCCC(Oc1ccc(C(F)(F)F)cc1)c1ccccc1 (configuration not stated)	-0.00367	1.27
CCC[C@H](NC(=O)[C@@H]1[C@H]2CCC[C@H]2CN1C(=O)[C@@H](NC(=O)[C@@H](NC(=O)c1cnccn1)C1CCCCC1)C(C)(C)C)C(=O)C(=O)NC1CC1 [Telaprevir (VX-950)]	0.0337	1.39
Cc1ccc(NC(=O)c2ccc(CN3CCN(C)CC3)cc2)cc1Nc1nccc(-c2cccnc2)n1 [Imatinib Mesylate]	0.184	0.918
CC1=C(C(=O)O)N2C(=O)[C@@H](NC(=O)[C@H](N)c3ccccc3)[C@H]2SC1	0.18	1.02
CN(C)CCCN1c2ccccc2CCc2ccc(Cl)cc21	-0.0283	0.939
N#Cc1ccc(C(c2ccc(C#N)cc2)n2cncn2)cc1	0.628	0.758
CC(=O)OCC(CCn1cnc2cnc(N)nc21)COC(C)=O	0.204	0.667
CCCCCCOC(=O)NC(=N)c1ccc(NCc2nc3cc(C(=O)N(CCC(=O)OCC)c4ccccn4)ccc3n2C)cc1	0.00832	0.473
N=C(N)NC(=O)c1nc(Cl)c(N)nc1N	0.602	0.971
CCCCNc1ccc(C(=O)OCCN(C)C)cc1	0.243	0.719
Cc1cn([C@H]2C=C[C@@H](CO)O2)c(=O)[nH]c1=O	0.779	0.601

SMILES	normalized GFP fluorescence [1]	normalized DsRed fluorescence [2]
O=c1n(CCCN2CCN(c3cccc(Cl)c3)CC2)nc2ccccn12	0.187	1.1
CN1CCC[C@@H]1Cc1c[nH]c2ccc(CCS(=O)(=O)c3ccccc3)cc12	0.194	0.948
CC(=O)Nc1cccc(-n2c(=O)n(C3CC3)c(=O)c3c(Nc4ccc(I)cc4F)n(C)c(=O)c(C)c32)c1	0.179	1.12
COc1ccc(CNc2nc(N3CCC[C@H]3CO)ncc2C(=O)NCc2ncccn2)cc1Cl [Avanafil]	0.53	0.718
CCN(CC)CCOC(=O)c1ccc(N)cc1	0.335	0.634
NC(=O)N1c2ccccc2CC(=O)c2ccccc21	0.596	0.408
CC1(C)O[C@@H]2C[C@H]3[C@@H]4C[C@H](F)C5=CC(=O)C=C[C@]5(C)[C@@]4(F)[C@@H](O)C[C@]3(C)[C@]2(C(=O)CO)O1	0.372	0.706
NS(=O)(=O)c1cc2c(cc1Cl)NC(C(Cl)Cl)NS2(=O)=O (configuration not stated)	0.381	0.814
CC(=O)O[C@H]1C(=O)[C@@]2(C)[C@H]([C@H](OC(=O)c3ccccc3)[C@]3(O)C[C@H](OC(=O)[C@H](O)[C@@H](NC(=O)c4ccccc4)c4ccccc4)C(C)=C1C3(C)C)[C@]1(OC(C)=O)CO[C@@H]1C[C@@H]2O [Paclitaxel (Taxol)]	0.188	0.669
CCC1(c2ccccc2)C(=O)NCNC1=O	0.33	0.811
C1CNCCN1	0.806	0.885
COC(=O)C1=C(C)NC(C)=C(C(=O)OC(C)C)C1c1cccc2nonc12 (configuration not stated)	0.00618	1.51
CCCCNc1cc(C(=O)O)cc(S(N)(=O)=O)c1Oc1ccccc1	0.446	0.877
Cn1cnc([N+](=O)[O-])c1Sc1ncnc2[nH]cnc12	0.269	1.03
C1CCC(C(CC2CCCCN2)C2CCCCC2)CC1 (configuration not stated)	0.000248	0.0259
COc1cc2c(cc1OC)CC(=O)N(CCCN(C)C[C@H]1Cc3cc(OC)c(OC)cc31)CC2 [Ivabradine HCl (Procoralan)]	0.478	0.555
Cc1ccc(NC(=O)c2ccc(CN3CCN(C)CC3)cc2)cc1Nc1nc(-c2cccnc2)cs1 [Masitinib (AB1010)]	0.0914	0.633
Nc1ccn([C@H]2CC[C@@H](CO)O2)c(=O)n1	0.265	0.779
